# High-throughput results from PubChem.
# SRC1 inh – human NCOA1 inhibition; Q15788; HEK293 GAL4-SRC1 luciferase reporter, luminescence; inhibition, % at 3.6 µM; actives 0.12% (n = 360,000); AID 588354;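 active = inhibition above the campaign mean plus 3 SD, with each screening campaign given its own cutoff, cut at about 60% in these data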
# NR2F2 inh – NR2F2 (human) inhibition, primary screen; P24468; HEK293T NGFI-A luciferase reporter, luminescence; inhibition, % at 8.6 µM; actives 0.7% (n = 370,000);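 active = inhibition above a per-plate cutoff, mean inhibition of test wells between control levels plus 3 SD, cut at about 38% in these data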;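 also: cells cotransfected with COUP-TFII expression vector driving the NGFI-A reporter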
# NR5A2 inv ag – suppresses constitutive activity of human LRH-1; inhibition, % at 3.6 µM; O00482; AID 602396; HEK293T StAR-luciferase reporter, LRH-1 transfected, 24 h; actives 0.13% (n = 360,000);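 active = inhibition above the mean inhibition of all tested compounds plus 3 SD, cut at about 73% in these data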
# Target sequence (O00482 whole entry, looked up): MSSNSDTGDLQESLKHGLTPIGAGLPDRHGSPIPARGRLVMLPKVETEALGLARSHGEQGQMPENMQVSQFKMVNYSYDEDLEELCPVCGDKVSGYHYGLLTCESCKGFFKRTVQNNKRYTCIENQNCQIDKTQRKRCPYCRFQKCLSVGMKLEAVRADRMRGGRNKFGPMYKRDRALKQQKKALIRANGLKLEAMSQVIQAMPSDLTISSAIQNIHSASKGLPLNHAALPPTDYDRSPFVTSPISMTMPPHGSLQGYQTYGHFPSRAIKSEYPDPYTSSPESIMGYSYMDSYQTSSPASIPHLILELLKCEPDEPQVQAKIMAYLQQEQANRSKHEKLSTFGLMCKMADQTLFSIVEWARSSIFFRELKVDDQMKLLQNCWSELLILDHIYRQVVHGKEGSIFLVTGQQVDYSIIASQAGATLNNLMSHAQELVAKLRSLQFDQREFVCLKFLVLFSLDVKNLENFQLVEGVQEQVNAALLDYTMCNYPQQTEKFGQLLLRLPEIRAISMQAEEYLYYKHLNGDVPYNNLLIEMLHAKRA
# NCOA3 inh – inhibitors of human steroid receptor coactivator 3 (SRC3); HEK293 GAL4-SRC3 luciferase reporter, luminescence; actives 0.17% (n = 360,000); inhibition, % at 3.6 µM;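 active = inhibition above a per-campaign cutoff, the mean of all compounds plus 3 SD, cut at about 60% in these data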;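 also: higher means less SRC3-driven luciferase light from the GAL4 reporter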
# SRC2 inh – human SRC2 (NCOA2) inhibition; Q15596; HEK293 GAL4-SRC2 luciferase reporter, luminescence; inhibition, % at 9 µM; actives 0.17% (n = 370,000);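 active = inhibition above the mean inhibition of all tested compounds plus 3 SD, set per campaign, cut at about 52% in these data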
# Gli-Sufu antag – blocks Gli-Sufu signaling in a luciferase reporter; Sufu-KO-LIGHT fibroblasts, Gli luciferase reporter luminescence; inhibition, % at 5 µM; actives 0.74% (n = 340,000);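 active = inhibition above about 55%, limit read from the data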
# Gli antag conf – Gli-SUFU antagonism confirmation, single concentration. shares compounds with Gli-Sufu antag. Sufu-KO-LIGHT cells, Gli luciferase reporter, luminescence. inhibition, % at 5 µM. actives 40% (n = 2,500). AID 602428;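 active = mean inhibition at 5 µM reaching about 45%, limit read from the data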
# SufuKO cytotox – cytotoxic in Gli-SUFU antagonist counter-screen. shares compounds with Gli-Sufu antag. Sufu-KO-LIGHT cells cytotoxicity, ATP luminescence. cytotoxicity, % at 5 µM. actives 32% (n = 2,500). AID 651994;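 active = mean cytotoxicity at 5 µM above about 25%, limit read from the data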;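 also: cells exposed to compound overnight for roughly 16 to 18 hours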
# Wnt3a counter – Wnt3a reporter inhibition counter-screen; shares compounds with Gli-Sufu antag; Wnt-LIGHT cells, Wnt3a-driven luciferase reporter, luminescence; inhibition, % at 6.25 µM; actives 20% (n = 2,500);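 active = mean inhibition above about 25%, limit read from the data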
# Hits are given with their value; 0 = inactive; - = not tested or not shown. In the library only some 1.3% were active in any assay of this set; here they are far more common.
SMILES,SRC1 inh,NR2F2 inh,NR5A2 inv ag,NCOA3 inh,SRC2 inh,Gli-Sufu antag,Gli antag conf,SufuKO cytotox,Wnt3a counter
O=C(CCC1CCCCC1)Nc1cccnc1,0,0,0,0,0,56.3,0,0,0
COc1ccc(-c2cc(-c3nnc(SCC(=O)NC4CCCCC4)n3N)[nH]n2)cc1,-,0,-,-,0,-,-,-,-
Cc1cc(C)cc(N(CC(=O)NC2CCC(C)CC2)S(=O)(=O)c2cccs2)c1 (stereo not drawn),-,0,-,-,0,-,-,-,-
CSC1=NCCN1C(=O)Cc1ccc(-c2ccccc2)cc1,0,0,0,0,0,62,0,0,0
CC(C)(C)c1ccc(C(=O)NCCOc2ccccc2)cc1,0,0,0,0,0,0,-,-,-
CCOc1cccc(-c2c(C(=O)N/N=C(\C)c3ccncc3)nnn2-c2nonc2N)c1,0,0,0,0,0,0,-,-,-
c1ccc2c(c1)[nH]c1c(N3CCC4(CC3)OCCO4)ncnc12,0,-,0,0,-,0,-,-,-
COc1ccc(CN2C(C(=O)NC3CCCC3)CSCCS2(=O)=O)cc1 (stereo not drawn),-,0,-,-,0,-,-,-,-
COc1cccc(/C=N/NC(=O)c2ccc([N+](=O)[O-])cc2Cl)c1O,0,0,0,0,0,64.1,0,0,0
COc1ccc(-c2n(Cc3ccccc3)c3ccccc3[n+]2Cc2ccccc2)cc1,0,0,0,0,0,72.0,76.8,32.9,0
O=[N+]([O-])c1ccc(CN2CCOCCOCCN(Cc3ccc([N+](=O)[O-])cc3)CCOCC2)cc1,0,-,0,0,-,0,-,-,-
COc1ncc(-c2ccc(N3C(c4ccsc4)=Cc4ccccc4C3CC(C)=O)cc2)cn1 (stereo not drawn),-,0,0,-,0,-,-,-,-
CCOC(=O)N1CCN(Cc2nc3c(c(=O)n(C)c(=O)n3C)n2CCCc2ccccc2)CC1,0,0,0,0,0,99,0,0,0
COc1cc(CNC(=O)c2ccccc2NC(=O)C2=C(C)OCCS2)cc(OC)c1OC,0,0,0,0,0,91,0,0,0
CC(C)(C)NC(=O)c1cccc(NC(=O)c2ccc(NC(=O)c3ccco3)cc2)c1,0,0,0,0,0,75,0,0,0
O=C(Cc1cccs1)Nc1nnc(COc2ccccc2)s1,0,0,0,0,0,99,0,0,0
CCOC(=O)N1CCN(C(=O)C[C@H]2C[C@@]3(C(=O)OC)C(=C[C@H](C(C)(C)C)O[C@@H]3C)N(Cc3cccc4ccccc34)C2=O)CC1,-,0,-,-,0,-,-,-,-
CC12CCCCN1CCCc1c2[nH]c2ccccc12 (stereo not drawn),0,0,0,0,0,57.5,0,49.7,0
COc1ccc2c(c1)C(C)=CC(C)(C)N2S(=O)(=O)c1ccc(C)cc1,0,0,0,0,0,67.3,55.6,58.0,30.1
COc1ccc(/C=C2\SC(=S)N(CCC(=O)Nc3ccccc3C(=O)O)C2=O)cc1,0,0,0,0,0,0,-,-,-
CS(=O)(=O)N1CCc2cc(-c3csc(NC(=O)C(c4ccccc4)c4ccccc4)n3)ccc21,0,0,0,0,0,0,-,-,-
Cc1cccc(C)c1NC1=C(Cl)C(=O)OC1OC(C)C (stereo not drawn),0,0,0,0,0,0,0,0,0
O=C(CCN1CCN(C/C=C/c2ccccc2)CC1)Nc1ccc(Cl)cc1,0,0,0,0,0,0,0,0,0
N#Cc1c(N)nc2c(c1-c1ccco1)CCCCC2,0,0,0,0,0,98,0,0,0
Cc1cc2cc(CNC(=O)c3ccc(C)c([N+](=O)[O-])c3)ccc2[nH]1,0,0,0,0,0,58,0,26,0
SMILES,SRC1 inh,NR2F2 inh,NR5A2 inv ag,NCOA3 inh,SRC2 inh,Gli-Sufu antag,Gli antag conf,SufuKO cytotox,Wnt3a counter
C=CCN(CC#Cc1ccccc1)CC1CC1,-,0,-,-,0,-,-,-,-
CCCc1c(C(=O)N/N=C(\C)c2ccccc2O)nnn1-c1nonc1N,0,0,0,0,0,-,-,-,-
COCCNC(=O)c1cccc(OC2CCN(Cc3ccc(C(=O)OC)cc3)CC2)c1,0,0,0,0,0,60,0,0,0
COC(=O)c1[nH]c2c(c1C)C(=O)CC(c1ccccc1)C2 (stereo not drawn),0,0,0,0,0,57,52,53,0
Cc1ccc(NC(=O)OC2CC3CC2[C@H]2CCCCN2[C@H]3C)cc1 (stereo partly drawn),-,0,-,-,0,-,-,-,-
COc1ccc(CNCC(O)(c2ccccc2)c2ccccc2)cc1OC,0,0,0,0,0,0,0,0,0
COC(=O)[C@H](C(C)C)N(CCc1cn(Cc2ccc(C)cc2)nn1)S(=O)(=O)c1ccc(F)cc1Br,-,0,-,-,0,-,-,-,-
Cn1cc(CNCc2ccccc2OCC(O)CN2CCc3ccccc3C2)cn1 (stereo not drawn),0,0,0,0,0,55,0,0,0
COc1ccc(N2CCN(C3CCCN(S(=O)(=O)c4ccc(C)cc4C)C3)CC2)cc1 (stereo not drawn),0,0,0,0,0,60,0,0,0
O=C(Nc1ccccc1C(F)(F)F)OCCCN1CCC2(CCC(c3ccccc3)CC2)C1=O (stereo not drawn),-,0,-,-,0,-,-,-,-
O=C(COC(=O)c1ccc2[nH]c3c(c2c1)CCCC3)Nc1ccccc1Cl,0,0,0,0,0,0,47,0,0
S=C(Nc1ccccc1)N1CCC(Cc2ccccc2)CC1,0,0,0,0,0,0,66,27,0
Cc1cc(C)cc(N(CC(=O)NC2CCC(C)CC2)S(=O)(=O)c2ccc(C)c(C)c2)c1 (stereo not drawn),-,0,-,-,0,-,-,-,-
Cc1ccccc1-n1nc(C(=O)c2cccs2)cc(-c2nc3ccccc3[nH]2)c1=N,0,0,0,0,0,59,0,0,0
NNC(=O)c1cc2ccccc2cc1O,0,0,0,62,71,61,72,0,83
CS(=O)(=O)c1nc(S(=O)(=O)c2ccc(Cl)cc2)c(NCCCn2ccnc2)s1,0,0,0,0,0,57,0,0,0
O=C(C1=C[C@H](c2coc3ccccc3c2=O)C[C@H](OCc2ccc(CO)cc2)O1)N1CCN(Cc2ccc3c(c2)OCO3)CC1,0,0,0,0,0,0,0,0,0
Cc1ccc(C)c(-c2csc(NC(=O)C3=COCCO3)n2)c1,0,0,0,0,0,63,63,0,0
CCn1c(COc2ccccc2)nnc1SCC(=O)Nc1ccc(Oc2ccccc2)cc1,-,0,-,-,0,-,-,-,-
